In all, about 340,000 compounds went through this assay and about 3,300 (0.97%) were called active. Inconclusive results (about 9%) are left out. Calls come from the whole dose curve; as a rule, active = well fitted inhibition curve with a large enough effect; inconclusive = small, poorly fitted or top-dose-only effect, or effect the other way; inactive = flat fitted curve, though single readings scatter. The list shows a part of the results.
Experiment: qHTS Assay for Modulators of miRNAs and/or Inhibitors of miR-21; note: nearly all actives have a fitted effect of over 55% in size
Details: HeLa miR-21-FLuc reporter, luciferase luminescence, 48 h; actives lower the signal
Text: MLSCN Grant: 1 R21 NS059478-01 Assay Provider: Qihong Huang, The Wistar Institute NCGC Assay Overview: MicroRNAs (miRNAs) are endogenously encoded small (~20-25 nucleotides), nonprotein-coding RNAs that are involved in post-transcriptional repression of target messenger RNAs (mRNAs) (Le and Hannon, 2004). Estimated to be involved in the regulation of 30% of all protein-coding mRNAs (Filipowicz et al., 2008), miRNAs play a significant role in many biological processes including cellular differentiation and tissue development (Ghildiyal and Zamore, 2009).
NCGC Assay Protocol Summary: Reagents: HeLa cells stably expressing firefly luciferase (FLuc) under the control of a CMV promoter (upstream) and a miR-21 binding sequence directly downstream of the gene. These cells endogenously express miR-21. Control compounds used were compound C3 (provided by collaborator), N6-phenyladenosine (MP Biomedicals, 0215379625), and DMSO. Assay Summary: 6uL of HeLa miR-21-FLuc cells in assay buffer (DMEM, Invitrogen #21063-029; 10% FBS, HyClone #SH30071.03) were dispensed at 2000cells/well (3.3 x 10^5 cells/mL) into Greiner solid-white TC-treated 1536-well plates using a Multidrop Combi (Thermo Fisher Scientific). Plates were incubated for one hour at 37 degree Celsius, 95% humidity, 5% CO2. These assay plates were then treated with 23nL of compound or DMSO using a Kalypsys pin tool, which allows for delivery of a 24-point titration of each compound to the assay plate, with a final compound concentration ranging from approximately 40uM to 5pM. Assay plates were then incubated for 48 hours. After incubation, plates were allowed to come to RT for one hour prior to delivery of 3uL of 3X luciferase detection reagent. After a 15 minute incubation to allow for cell lysis, luciferase activity was measured using a ViewLux CCD imager (PerkinElmer), with an average exposure time of 2-12 seconds. Keywords: NIH Roadmap, MLPCN, MLSMR, qHTS, miR-21, microRNA, firefly luciferase, FLuc.
Potency is the fitted concentration of half-maximal effect.

Potency, active:
Cc1ccc2nc(/C(C#N)=C/c3ccc(-c4ccc(C(=O)OC(C)C)cc4)o3)[nH]c2c1 4.14 µM, Cc1c(C(N)=O)sc2nc(-c3ccccc3)cn12 11.7 µM, CN1CCN(/N=C/c2ccc(Br)cc2)CC1 14.7 µM, Oc1ccc(-c2cn3ccccc3n2)cc1O 3.29 µM, Cc1ccc(NC(=O)/C(C#N)=C/c2ccc(C)o2)cc1 0.329 µM, Cc1ccc(O)c(NC(=S)NC(=O)CC(C)C)c1 5.85 µM, O=C(O)c1ccc(N/N=C/C(Br)=C/c2ccccc2)cc1 1.17 µM, CCCCC12CN3CCN(CC(C3)/C1=N\NC(=O)c1ccccc1N)C2 9.27 µM, O=C(CNC(=O)c1ccco1)Nc1ccc(Br)cc1 11.7 µM, Cc1cccc(-c2cc3nc(C)cc(C)n3n2)c1 1.85 µM, O=C(N/N=C/C=C/c1ccccc1)c1cccs1 7.36 µM, FC(F)(F)c1ccnc(Oc2ccc(C3=NCCS3)cc2)c1 1.65 µM, O=C(N/N=C1/CC2C=CCC12)c1cccs1 (stereo not drawn) 11.7 µM, CN(C(=O)c1cccc(COc2ccc(Cl)cc2Cl)c1)c1ccccc1 2.61 µM, O=C(COc1ccc(Cl)cc1)Nc1ccc(-c2nc3cc(Cl)ccc3o2)c(O)c1 7.36 µM, C/C(=N\NC(=O)c1ccccc1)c1ccc(N2CCCCC2)cc1 6.56 µM, CC(=O)c1ccc(NC(=O)CSc2nnc(NC(=O)Nc3ccccc3)s2)cc1 7.36 µM, COc1ccccc1C(=O)OCc1cc(=O)n2c(C)csc2n1 10.4 µM, Cc1nc(-c2noc(-c3ccccc3Cl)n2)c(C(F)(F)F)o1 11.7 µM, COc1ccc(-c2cc3ccc(O)cc3oc2=O)cc1OC 18.5 µM, COc1ccc(CCn2nc(C)c([N+](=O)[O-])c2C)cc1 4.14 µM, CC(=O)Cn1nnc2sc(-c3ccccc3)cc2c1=O 1.85 µM, Cc1cccc(OCC(=O)O/N=C(\N)c2ccccn2)c1 7.36 µM, CCC(C)C(=O)N1CCc2cc(-c3csc(N)n3)ccc21 (stereo not drawn) 1.65 µM, N=c1nc(N)nc2n1NC(c1ccc(F)cc1)=CS2 16.5 µM, Cc1nc2c(-c3ccccc3)c(C)nn2c(N)c1-c1ccccc1 1.85 µM, Cc1ccsc1C(=O)OCC(=O)NCCC1=CCCCC1 18.5 µM, CCCCSc1nc2ccccc2[nH]1 13.1 µM, O=C(Nc1ccc2c(c1)ncn2-c1ccccc1)c1ccco1 2.33 µM, CCN1CCC2(CC1)Oc1c(OC)cccc1C1CC(c3cccnc3)=NN12 (stereo not drawn) 11.7 µM, O=[N+]([O-])c1ccc(/C=N/N2CCCCC2)cc1 5.21 µM, COc1ccc(C(=O)OCc2csc(C)n2)c(O)c1 7.36 µM, Cc1cc(-c2nc3ncccc3o2)ccc1N 3.29 µM, Cc1nn(-c2ccccc2)c(Cl)c1/C=N/NC(=O)c1ccco1 3.29 µM, Cc1cc(N(CCO)CCO)ccc1N=Nc1cc(F)ccc1F 9.27 µM, COc1ccc2oc(C(=O)NC(C)(C)C)c(C)c2c1 3.69 µM, O=C(Nc1ccc2c(c1)CCC2)C1COc2ccccc2O1 (stereo not drawn) 1.47 µM, Cc1cccc2nc(CSc3ccc(Cl)cc3)cn12 4.14 µM, O=C(CSc1ncccc1-c1nc2ccccc2[nH]1)N1CCc2ccccc21 5.21 µM, CC(C)(C)C(=O)c1cnc(Nc2ccccc2)s1 2.33 µM, Cc1cc(C)n2nc(-c3ccc(Cl)cc3)cc2n1 1.17 µM, Cc1ccc2c(CNCc3ccco3)cc(=O)oc2c1 9.27 µM, FC(F)(F)c1cccc(N/N=C/c2ccccc2)c1 6.56 µM, CCOCCn1c(N2CCN(c3ccccc3)CC2)nc2c1c(=O)[nH]c(=O)n2C 6.56 µM, Cc1cc(C(=O)CSc2ccc3c(c2)OCCO3)c(C)n1C1CC1 7.36 µM, O=C1OC(c2ccccc2)=N/C1=C\N1CCCCC1 8.26 µM, O=c1n(Cc2ccccc2Cl)nc2n1-c1ccccc1SC2 10.4 µM, CCOC(=O)c1c(C)[nH]c(C(=O)OCc2ccccc2F)c1C 0.414 µM, Clc1ccc(-c2nnc(N3CCOCC3)o2)cc1 18.5 µM, O=c1[nH]n(CC2COC3(CCCCC3)O2)c(=O)c2ccccc12 (stereo not drawn) 16.5 µM, COc1cc2c(cc1OC)CN(c1ncccc1[N+](=O)[O-])CC2 18.5 µM, COc1cccc(NC(=O)C(=O)NCC(c2ccc3c(c2)OCO3)N2CCN(C)CC2)c1 (stereo not drawn) 4.65 µM, CCCc1ccc(OCc2ccc(C(=O)OC)o2)c(OC)c1 7.36 µM, CSCc1ccc(C(=O)Nc2ccc(C(N)=O)cc2)cc1 1.65 µM, O=C(Nc1ccc2c(c1)CCC2)c1ccc(Br)s1 0.261 µM, CC(C)c1ccc(/C=N/Nc2ccc(C(=O)O)cc2)cc1 0.0465 µM, O=C(NCCc1cccs1)c1ccc(Cl)c(Cl)c1 2.07 µM, COc1ccc(-c2c(C)nc3c(-c4ccsc4)cnn3c2N)cc1 0.414 µM, O=C(OCc1csc(-c2ccccc2)n1)c1ccccc1O 9.27 µM, Cc1ccc2oc(-c3ccc(C)c(NC(=O)/C=C/c4ccc(Cl)cc4)c3)nc2c1 3.69 µM, Cn1c(=O)n(CCOc2ccccc2Cl)c2ccccc21 7.36 µM, COc1cc(Cl)ccc1OCc1cc(C(=O)N(C)CCc2cnn(C)c2)no1 5.85 µM, Cc1ccc(NC(=O)CNCc2cccs2)c(Br)c1 14.7 µM, Cn1c(C2=C(O)CN(Cc3ccccc3)C2=N)nc2ccccc21 14.7 µM, Cc1ccccc1-c1nc2cc(NC(=O)C3CC3)ccc2o1 0.414 µM, Cc1c(-c2ccccc2)[nH]n2c(=O)c3c(nc12)CCCC3 2.93 µM, COc1ccc(C(=O)C(OC(=O)c2ccccc2Cl)c2ccccc2)cc1 (stereo not drawn) 14.7 µM, COc1ccccc1-c1cc(C(=O)NC2CCCC2)no1 14.7 µM, Cc1ccccc1OCC(=O)N1CCCc2ccccc21 14.7 µM, CCC(CC)C(=O)Nc1nnc(S(=O)(=O)N2c3ccccc3CC2C)s1 (stereo not drawn) 2.61 µM, COC(=O)c1cc2c(s1)-c1ccc(OC)cc1CC2 6.56 µM, Cn1/c(=N/N=C/c2ccccn2)sc2ccccc21 2.07 µM, Cc1nn(-c2nc3ccccc3[nH]2)c(N)c1-c1ccccc1 0.414 µM, Nc1c(C(=O)N2CCCCC2)sc2nc3c(cc12)CCCC3 1.31 µM, CCCCOC(=O)Nc1ccc(N2CCOCC2)cc1 7.36 µM, Cc1ccc(C(=O)Cn2nnc3ccccc32)cc1 2.33 µM, CCOC(=O)CSc1nc2cc(OCC)ccc2cc1C#N 4.65 µM, N/C(=N\OC(=O)CSc1ccccc1)c1ccncc1 14.7 µM, CCCC(=O)Nc1sc2c(c1C#N)CCCCC2 2.93 µM, O=C(c1ccc(-c2ccc([N+](=O)[O-])cc2Cl)o1)N1CCOCC1 10.4 µM, COc1cnn(-c2ccc(Br)cc2)c(=O)c1SCc1ccccc1 13.1 µM, O=C1CN(c2nc(-c3cccs3)nc3sc4c(c23)CCCC4)CCN1 10.4 µM, Cc1cc(C(=O)Nc2sc3c(c2C#N)CCC(C)C3)cs1 (stereo not drawn) 0.736 µM, O=C(CC1NCCc2ccccc21)Nc1cccc(Cl)c1 (stereo not drawn) 16.5 µM, CCCCOC(=O)c1sc2nc(C)cc(C)c2c1N 5.85 µM, COc1ccc(NC(=O)c2cc(C(C)C)on2)c(OC)c1 3.69 µM, O=C(Nc1cccc2ccccc12)c1ccccc1 6.56 µM, Cc1ccc(CSc2ccc(-c3ccco3)nn2)cc1 6.56 µM, C=C(C)C1CC=C(C)/C(=N/NC(=O)c2ccoc2C)C1 (stereo not drawn) 4.65 µM, C/C(=C\C(=O)c1ccccc1)Nc1cccc(O)c1 4.65 µM, O=C(/C=C/c1nc2ccccc2s1)N1CCCCCC1 2.07 µM, Cc1ccc(/C=C2\SC(N3CCCC3)=NC2=O)cc1 16.5 µM, Cc1c(Br)c(C(=O)N2CCc3ccccc32)nn1C 5.21 µM, COc1ccc(NC(=O)CSCc2ccccc2C)cc1 7.36 µM, Cc1cccc(C)c1NC(=O)c1c[nH]c2ccccc12 3.69 µM, CCOC(=O)c1c(C)[nH]c2cc(Br)c(O)cc12 16.5 µM, COC(=O)c1cc2c(ccn2-c2ccc(F)cc2)n1Cc1ccc(OC(C)=O)cc1 18.5 µM, CCC(NC(=O)c1ccccc1NC(=O)c1ccc(OC)cc1)C(=O)N1CCCC1 (stereo not drawn) 6.56 µM, COc1ccc(/C(N)=N/OC(=O)CSc2ccccc2)cc1OC 8.26 µM, CN1CCN(C(=O)c2cccc(COc3cc(Cl)ccc3Cl)c2)CC1 16.5 µM, CCn1cnc2cc(NCc3ccc(Cl)cc3)ccc21 3.69 µM, O=C(Nc1ccc2ncccc2c1)c1ccccc1Br 1.65 µM, CN(C(=O)c1cc(-c2ccccc2)on1)C1CCCCC1 2.07 µM
